# Source: the supplement of paper PMC12636033
# ± gives the standard deviation of the averaged measurements. The full ranking holds about 33,000 sequences; the median of “E-score (rank enrichment, -0.5 to 0.5)” is about -0.0075, and the highest 2% start at about 0.23. Only a selection was taken, and the highest values are over-represented in it overall.
# System: WT Max(13-93) synthetic (M65Nle)
# Assay: PBM 8-mer E-score (E-score (rank enrichment, -0.5 to 0.5)); higher = stronger preferential binding
# Procedure: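 Protein binding microarray (universal PBM chip covering all 10-mers in fixed probe flanks) with chemically synthesized human Max(13-93) bHLH-LZ analogs (not full-length Max) bearing noncanonical residues (hArg, Tha, Aib, Nle at 65) and aromatic Cys staples. Read-out per 8-mer (and its reverse complement): E-score (rank-based enrichment, -0.5 to 0.5) and Z-score of median probe intensity.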
row,Sequence,PBM 8-mer E-score
1,CTAGCTCC,-0.117 ± 0.094
2,ACCAAAGA,0.003 ± 0.046
3,GATAAAGC,0.179 ± 0.094
4,AAAAATAT,0.256 ± 0.017
5,AAAACACA,0.128 ± 0.02
6,GACCCTGA,-0.121 ± 0.035
7,CTACCTAA,0.0741 ± 0.11
8,GATGGCAA,0.158 ± 0.091
9,CCATACAG,-0.026 ± 0.18
10,CACACGTA,0.0918 ± 0.056
11,ATAATATG,0.2169 ± 0.00097
12,ATGCATTC,0.197 ± 0.016
13,CATGATGC,0.124 ± 0.073
14,GCTCCTTA,-0.0526 ± 0.048
15,TGCCGCAA,0.106 ± 0.083
16,GTGTGATA,0.161 ± 0.094
17,AAATACGT,0.152 ± 0.043
18,CAATAATC,0.00647 ± 0.1
19,GATAATCC,-0.0355 ± 0.034
20,GTTAAATA,0.257 ± 0.1
21,CGTGGAAG,0.176 ± 0.0075
22,ACTGTCCC,0.1452 ± 0.001
23,CCGTGGGC,-0.129 ± 0.18
24,ATCCGAAA,-0.03 ± 0.061
25,GATTCATA,-0.0144 ± 0.0027

row,Sequence,PBM 8-mer E-score
1,ACAAACAA,0.112 ± 0.0055
2,ATCATATG,0.233 ± 0.0053
3,AGATGTTC,-0.10933 ± 4.9e-05
4,ATCAACAA,0.15 ± 0.12
5,AAGTATAT,0.0964 ± 0.13
6,AGCGACAT,0.113 ± 0.056
7,AAGACAAT,0.228 ± 0.075
8,AACAAAAA,0.113 ± 0.021
9,ATTTATAA,0.241 ± 0.035
10,GATAATCA,0.253 ± 0.14
11,CATACATG,0.245 ± 0.026
12,AGTTGTGG,0.00744 ± 0.15
13,CTAATTAG,0.0687 ± 0.053
14,CACGTGGA,0.4856 ± 0.0019
15,AAATTAAA,0.198 ± 0.044
16,TATAAAAA,0.258 ± 0.13
17,CAATGTAC,0.0304 ± 0.16
18,CCAAACTA,0.165 ± 0.012
19,CCCGCCCA,0.183 ± 0.043
20,AATAATGC,0.245 ± 0.095
21,GTCGGAGA,-0.0989 ± 0.0099
22,AGATGTGC,0.0526 ± 0.076
23,TACAACAA,0.245 ± 0.075
24,CCGTGATA,-0.0612 ± 0.11
25,AAAAATAG,0.102 ± 0.059

row,Sequence,PBM 8-mer E-score
1,CGGCCAGA,-0.212 ± 0.006
2,CACGTTCA,0.163 ± 0.018
3,AATGGTCT,-0.085 ± 0.06
4,AATGCGCC,-0.0607 ± 0.1
5,AACATGCT,0.242 ± 0.035
6,CCATGTTA,0.103 ± 0.095
7,CCGTGTTC,0.034 ± 0.081
8,GGATGCCC,-0.0856 ± 0.021
9,GTAGTACA,0.0953 ± 0.0039
10,CCATGTGC,0.389 ± 0.0074
11,CGGGCTCA,-0.237 ± 0.039
12,GGCTACCC,-0.19 ± 0.032
13,CGAGCTGC,-0.214 ± 0.048
14,TATGTTGA,0.233 ± 0.0055
15,TATGACAA,0.22 ± 0.013
16,CGCAAGAA,-0.121 ± 0.097
17,CCGTGTCG,-0.151 ± 0.011
18,CACGTGTC,0.4823 ± 0.0015
19,ATCAACAT,0.24 ± 0.013
20,GTGGGATA,0.163 ± 0.018
21,AAAGTATT,0.118 ± 0.043
22,CTGCATGA,-0.175 ± 0.057
23,CACAACAC,0.162 ± 0.014
24,ACCATTCG,-0.0773 ± 0.11
25,AATGTATG,0.255 ± 0.086

row,Sequence,PBM 8-mer E-score
1,CATCTTTA,-0.0556 ± 0.15
2,ACGTGCAC,0.391 ± 0.021
3,CATCAAAA,0.0623 ± 0.033
4,ACGTGGAC,0.331 ± 0.0084
5,CTATGTCA,0.0959 ± 0.026
6,CGTGCCCA,-0.00988 ± 0.079
7,GCACATGA,0.175 ± 0.065
8,CATGGAAG,0.251 ± 0.028
9,CGTGGCCA,0.131 ± 0.084
10,CCGCTTAG,-0.158 ± 0.088
11,GCATAATA,0.195 ± 0.12
12,GGACTGCA,-0.017 ± 0.043
13,CGTAGCGC,-0.0505 ± 0.038
14,GAAAGTAA,0.267 ± 0.032
15,GAAATCCA,-0.0865 ± 0.057
16,AAAAGTAT,0.237 ± 0.021
17,CTAGCGCC,-0.283 ± 0.024
18,AATCATGC,0.168 ± 0.0099
19,AAAGAAAC,0.0488 ± 0.013
20,TATTTGAA,0.0846 ± 0.018
21,ATGACAAT,0.264 ± 0.018
22,CGTTAGGC,0.0594 ± 0.11
23,AAAACATT,0.147 ± 0.033
24,AACCACGC,0.178 ± 0.04
25,CATGCTCC,0.18 ± 0.012

row,Sequence,PBM 8-mer E-score
1,TACGGTCA,-0.0681 ± 0.052
2,ATGCCCGC,0.00379 ± 0.056
3,CTGAACGC,-0.243 ± 0.0048
4,ATATAAAC,0.249 ± 0.1
5,TAGGCCAA,-0.0597 ± 0.035
6,AGCTTCTC,0.118 ± 0.0033
7,CATGCCCA,0.00676 ± 0.079
8,AATGCAAG,0.117 ± 0.074
9,ACTTAAAC,0.0371 ± 0.073
10,CCGTGTTA,0.145 ± 0.056
11,GCGTCTCA,-0.13 ± 0.025
12,TAATTATA,0.264 ± 0.11
13,GTAGAGAC,-0.0752 ± 0.086
14,ACACGTGG,0.4934 ± 0.00068
15,GATTAAGA,0.182 ± 0.054
16,CATAAAAA,0.213 ± 0.085
17,AGCATGGG,0.128 ± 0.096
18,AGGTGGTC,-0.0706 ± 0.0051
19,GCGTGCAC,0.215 ± 0.033
20,ACATGTAT,0.341 ± 0.019
21,CGGGAAAC,-0.106 ± 0.079
22,CATGCATG,0.261 ± 0.073
23,TCGTGGCA,0.219 ± 0.1
24,ATAGCTAA,-0.104 ± 0.047
25,AACGCGTG,0.222 ± 0.068

row,Sequence,PBM 8-mer E-score
1,ACCGTGTC,-0.0348 ± 0.1
2,GTCGCATA,0.127 ± 0.004
3,ATAAAAGG,0.0572 ± 0.12
4,ACAATCTG,0.065 ± 0.027
5,ACGTGGCC,0.247 ± 0.0096
6,TATTAGAA,0.235 ± 0.07
7,CATTATCG,-0.0926 ± 0.0027
8,ATAGTCTC,0.0149 ± 0.021
9,TAAAACCA,0.148 ± 0.056
10,AAGGTGCT,0.0391 ± 0.026
11,CTTTGCCA,-0.107 ± 0.097
12,GTGTGCCA,-0.0682 ± 0.094
13,AGGTCTTG,-0.116 ± 0.084
14,TGTTTCAA,0.241 ± 0.011
15,CGATAAAA,0.0372 ± 0.13
16,TCATGCGA,0.034 ± 0.055
17,CCGCCTCA,-0.108 ± 0.14
18,AAATTATA,0.237 ± 0.0041
19,GATAAAAC,0.141 ± 0.1
20,ACGTCGAC,0.0127 ± 0.076
21,CGCGTGCC,0.124 ± 0.062
22,AAGTGCAT,0.115 ± 0.097
23,AATATAAT,0.156 ± 0.023
24,ACAACACA,0.23 ± 0.091
25,ATGATGAG,0.0781 ± 0.012

row,Sequence,PBM 8-mer E-score
1,GTATGACA,0.245 ± 0.062
2,AGTAGACC,-0.143 ± 0.07
3,AATCACGC,0.188 ± 0.042
4,ACACGTGA,0.4747 ± 0.0033
5,AGATGTGA,0.16 ± 0.038
6,ATACATTC,0.285 ± 0.006
7,GCTTAGGA,-0.105 ± 0.036
8,CACATGAA,0.1797 ± 0.00019
9,CTCGCGGC,-0.138 ± 0.055
10,ATAAATAC,0.295 ± 0.022
11,AATCCAAC,0.0162 ± 0.14
12,AATATATA,0.175 ± 0.01
13,AAGTCCGC,-0.204 ± 0.041
14,ATATTAGA,0.172 ± 0.004
15,CCTCCCCC,-0.0244 ± 0.2
16,CGCGTGAG,0.0752 ± 0.04
17,CCGTGGTC,-0.211 ± 0.023
18,ATCATCAT,0.245 ± 0.026
19,AGTGGCAT,0.077 ± 0.041
20,CATTAATA,0.119 ± 0.11
21,CTGTGCAC,-0.091 ± 0.017
22,CTTGCGTA,0.0635 ± 0.052
